Sm TGR block = inhibitors of Schistosoma mansoni thioredoxin glutathione reductase; 3% of 360,000 active; Potency, µM (highest dose often 114 µM), usual class: inhibitors; AID 485364; purified TGR, DTNB reduction, TNB absorbance 405 nm; Q962Y6; further: nearly all actives have a fitted effect of over 60% in size
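First, TGR (20 nM dispensed) and NADPH were mixed with compound. Second, a 15 min room-temperature incubation followed. Third, further NADPH and then DTNB were added to start the reaction. Finally, TNB absorbance was monitored kinetically.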
HCV inh = inhibitors of hepatitis C virus infection; Huh7.5.1 HCVcc-Cre infection, luciferase reporter, 44 h; Potency, µM (highest dose often 41.8 µM), hits mostly inhibitors; 3.4% of 340,000 active
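Cells seeded at 1,000/well and cultured 4 h, then compounds added followed by HCVcc-Cre virus (~0.5 moi). After 44 h further culture, luciferase substrate was added, plates held 15 min at room temperature, and luminescence read for 15 sec.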
Vaccinia Venus = vaccinia inhibition (Venus reporter); Vaccinia virus Venus reporter expression, fluorescence; Potency, µM (highest dose often 36.5 µM), hits mostly inhibitors; 0.46% of 330,000 active; calls by dose curve; tested in A549 cells; further: nearly all actives have a fitted effect of over 30% in size
VACV mCherry inh = inhibitors of vaccinia virus infection (mCherry reporter signal); Vaccinia virus mCherry reporter infection, fluorescence; AID 720579; Potency, µM (highest dose often 36.5 µM), most hits filed as inhibitors; 0.63% of 310,000 active; calls by dose curve; tested in A549 cells; further: nearly all actives have a fitted effect of over 35% in size
FMDV inh = foot and mouth disease virus antiviral activity. 1.2% of 410,000 active. Potency, µM (titrated, usually from 57.9 µM), actives largely listed as inhibitors. FMDV antiviral cell-based qHTS; calls by dose curve; tested in HEK293T cells; further: read-out not given here; nearly all actives have a fitted effect of over 45% in size
HCMV inh = blocks human cytomegalovirus replication. HFF cells, HCMV-luciferase reporter, 72 h; active compounds read low. activity change, negative = inhibition, % at 57.5 µM. 4.5% of 410,000 active. AID 1259415; in the data active means activity change below about -60%; inconclusive means no clear call, values can overlap the other calls; inactive means above about -39%
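Luciferase read-out from HCMV-luciferase-infected HFFs (MOI 1 PFU/cell) 72 h post infection at 37C; compounds added after 16 h cell attachment; activity normalized between buffer-only basal and Salinomycin (10uM) inhibitor controls.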
Large screens that a line does not name were inactive. A selection: hits, their analogues and other compounds. The true share with any hit is near 9.3%. Unless noted, the call rests on the fitted dose curve; in most records, active means well fitted curve in the direction sought with a large enough effect; inconclusive means small, poorly fitted or top-dose-only effect, or another doubt; inactive means no such curve, though single readings can be large; an effect the other way counts as inactive or inconclusive.

O=C(/C=C/c1ccccc1)NCc1ccco1	none
O=C(COC(=O)c1c2c(nc3ccccc13)/C(=C/c1ccco1)CC2)NC1CCCC1	Sm TGR block 5µM, HCV inh inconclusive, VACV mCherry inh inconclusive
Cc1cc(S(=O)(=O)N(Cc2cccs2)Cc2ccccc2F)ccc1-n1cnnn1	HCV inh inconclusive, HCMV inh -64
O=C(CSc1nnc(NC2CC2)s1)Nc1ccc(N2CCOCC2)cc1	none (no result: Vaccinia Venus, VACV mCherry inh)
COCC(=O)N(Cc1cc2ccc(C)c(C)c2n2nnnc12)C1CCCC1	HCV inh inconclusive
O=c1oc2cc(OCc3c(F)cccc3Cl)ccc2cc1-c1ccccn1	none
COc1ccc(C(=O)Nc2nnc(S(=O)(=O)N3CCC(C)CC3)s2)cc1OC	none
Cc1c(C(=O)NCc2ccc3c(c2)OCO3)sc(=O)n1Cc1ccc(-c2ccccc2)cc1	HCMV inh -67 (no result: Sm TGR block, HCV inh)
Cc1cccc(N2C(=O)/C(=C/c3ccc(CN(CCC#N)S(C)(=O)=O)o3)C(=O)NC2=S)c1	Sm TGR block 8.9µM (no result: VACV mCherry inh)
O=C(NC(Nc1nc2ccc([N+](=O)[O-])cc2s1)(C(F)(F)F)C(F)(F)F)c1ccccc1Cl	HCV inh 0.56µM, FMDV inh 2.5µM, HCMV inh inconclusive (no result: Vaccinia Venus, VACV mCherry inh)
N#Cc1c2n(c3c(=S)nc[nH]c13)CCCCC2	HCMV inh -75 (no result: VACV mCherry inh)
O=C(Nc1cccc(F)c1)/C(=C/c1ccco1)NC(=O)c1ccco1	Sm TGR block 45µM (no result: Vaccinia Venus, VACV mCherry inh)
COc1cccc(/C=N/NC(=O)c2c(-c3ccccc3)noc2C)c1O	HCV inh inconclusive, Vaccinia Venus inconclusive, VACV mCherry inh 10µM, HCMV inh -83
COc1ccc(C(=O)NCC(c2ccc(N(C)C)cc2)N2CCc3ccccc32)cc1OC (stereo not given)	HCMV inh inconclusive (no result: HCV inh)
O=C(Nc1ccccc1)c1ccc(S(=O)(=O)NCc2ccco2)cc1	Sm TGR block inconclusive, HCV inh inconclusive, Vaccinia Venus inconclusive (no result: VACV mCherry inh)
Cc1cc(C(C2C(=O)CC(C)(C)CC2=O)C2C(=O)CC(C)(C)CC2=O)cc(C)c1OC(F)F	Sm TGR block 32µM
Clc1ccc(-c2nnc(CSc3nnc(-c4cccs4)n3Cc3ccccc3)o2)cc1	HCV inh inconclusive, FMDV inh inconclusive, HCMV inh -88 (no result: Vaccinia Venus, VACV mCherry inh)
COc1ccc(NC(=O)CN(C)C(=O)Cc2ccc3c(c2)CCC3)cc1	none
COc1ccc(CCNC(=O)c2csc3c2CCCC3)cc1	HCV inh inconclusive
O=C(Nc1ccccc1N1CCOCC1)c1ccc(Br)o1	HCV inh inconclusive, HCMV inh -63 (no result: Vaccinia Venus, VACV mCherry inh)
Cc1ccc(NC(=O)COc2ccccc2)c(NC(=O)c2ccccc2C)c1	HCMV inh -64 (no result: Sm TGR block)
COc1ccc(Cl)cc1NC(=O)COC(=O)CCCC1=NS(=O)(=O)c2ccccc2N1	HCV inh inconclusive
CCOC(=O)C1=C(C)N=c2sc(=C(C)C)c(=O)n2C1c1ccc(N(C)C)cc1 (stereo not given)	HCV inh inconclusive (no result: Sm TGR block)
O=C(O)CCN1C(=O)C2C3CC(C2C1=O)C1C(c2ccccc2)c2sc(=O)[nH]c2SC31 (stereo not given)	none
O=C(NNC(=S)Nc1ccc(Br)cc1Cl)c1ccncc1	none
Cc1[nH]c2ccccc2c1/C=C/c1cnc2ccccc2n1	none (no result: Sm TGR block, HCV inh, FMDV inh, HCMV inh)
Cc1cc(C)n2nc(CNS(=O)(=O)c3ccc([N+](=O)[O-])cc3)nc2n1	none (no result: Vaccinia Venus, VACV mCherry inh)
COc1cc2c(cc1[N+](=O)[O-])-c1ccccc1C2	HCMV inh -75 (no result: Sm TGR block)
Cc1ccc(NC(=S)NC2CCCC2)c(C)c1	none
CCC(C)(C)n1nnnc1C(c1ccc(N(C)C)cc1)N1CCN(C2CCCCC2)CC1 (stereo not given)	Sm TGR block 22µM, FMDV inh inconclusive
O=C(NC1CCCCC1)C(c1ccncc1)N(Cc1ccccc1)C(=O)c1ccc(-c2ccccc2)[nH]1 (stereo not given)	HCV inh 13µM (no result: Vaccinia Venus, VACV mCherry inh)
Cn1c(=O)c2sccc2n2c(CCCC(=O)Nc3ccc(Oc4ccc(Cl)cc4)cc3)nnc12	VACV mCherry inh inconclusive, FMDV inh inconclusive, HCMV inh -76 (no result: HCV inh)
CC[C@H](CO)Nc1nc(NCc2ccccc2)c2ncn(C(C)C)c2n1	Vaccinia Venus inconclusive, VACV mCherry inh inconclusive (no result: Sm TGR block, HCV inh, HCMV inh)

Assay outcomes (PubChem BioAssay)
